From PubChem BioAssay (NCI)
Compounds without any hit were thinned out: in the full panel of roughly 83,000, 20% have a hit.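 Note: values are percent growth. 100 is the growth of untreated cells, values between 100 and 0 indicate rising inhibition; between -100 and 0 indicates cell death.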 Values without a mark were called inactive. Active and inactive are the calls of the source. Rule for the calls: active = growth percent below 10; inactive = the rest.

These compounds were tested on MALME-3M melanoma (assay: NCI-60 one-dose screen, 48 h (100 = growth as untreated, 0 = no growth, -100 = all killed)). Conditions: 10 µM unless noted.
With `COc1ccc(C(=O)NC(=O)Nc2ccc3c(c2)NC(=O)/C3=C\c2[nH]c(C)c(CCC(=O)O)c2C)c(F)c1` the growth was 40.6%. For `Cn1c(I)c(C#C[Si](C)(C)C)c(=O)[nH]c1=O`, the growth was -65.9% (active). Compound `COC(=O)c1oc2c(C(C)=O)c(OCCCN(C)C)ccc2c1C` has a growth of 72.3%. `CC(C)NCC(O)COc1ccc(CC(N)=O)cc1` (stereo not drawn) gave a growth of 98.4%. `O=C(NCCNc1nccc(-c2c(-c3cccc(O)c3)nc3sccn23)n1)Nc1cccc(C(F)(F)F)c1` showed a growth of 23.6%. `CNCCCOc1c(Br)cc(CCNC(=O)/C(Cc2ccc(OC)c(Br)c2)=N/O)cc1Br` was tested, and the growth was 1.79% (active). `COc1cccc(-c2nc3sccn3c2-c2ccnc(NCCNC(=O)c3ccccc3)n2)c1` showed a growth of 26.7%. Compound `O=C(N/N=C1\SCC(=O)N1c1ccccc1)c1cc(-c2cc3ccccc3o2)nn1-c1ccccc1` has a growth of 94%. For `Cc1ccc2c(c1)Nc1ccc(C)cc1C2(C)C`, the growth was 98.9%. `COc1cc(NC(C)CCCN2C(=O)c3ccccc3C2=O)c2nccc(C)c2c1OC` (stereo not drawn) showed a growth of 81.2%. `NCC(=O)NS(=O)(=O)OC[C@H]1O[C@@H](n2cnc3c(N)ncnc32)[C@H](O)[C@@H]1O` was tested, and the growth was -2.82% (active). In the case of `CCN(CC)CC(=O)Nc1c(C)cccc1C`, the growth was 93.3%. `Nc1ncnc2c1c(-c1ccc(Oc3ccccc3)cc1)nn2C[C@@H]1SSC[C@H]1O` was tested, and the growth was 7.28% (active). Work on `COc1cc(/C=C\c2cc(/C=C\c3ccc(O)c(OC)c3)n(C(=O)CNc3ccccc3OC)n2)ccc1O` yielded a growth of 47.9%. For `O=C1OC(N(Cc2ccc(Cl)cc2)c2ccccc2)c2ccccc21` (stereo not drawn), the growth was 104%. Compound `CN(C)CC/C=C1\c2ccccc2Sc2ccc(Cl)cc21` has a growth of 69.8%. `O=C(Nc1cccc(-n2ccc3c(NC(=O)c4ccccc4)nccc32)c1)Nc1cc(C(F)(F)F)cc(C(F)(F)F)c1` gave a growth of 26.2%. `CCCCC(=O)Nc1nc2ccc(SCCC)cc2s1` gave a growth of 50%. `CCN(CC)c1ccc(C2CC(c3cc(OC)c(OC)c(OC)c3)=NN2)cc1` (stereo not drawn) showed a growth of 108%. `c1ccc2nc(Cn3cc[n+](Cc4ccc5ccccc5n4)c3)ccc2c1` gave a growth of 50.2%. With `Clc1ccc(OCc2nc(-c3ccccc3)n[nH]2)c(Cl)c1` the growth was 104%. With `CC(C)CNCC(=O)Nc1ccc(Cc2ccc(NC(=O)CNCC(C)C)cc2)cc1` the growth was -23% (active). For `O=C(O)c1ccc(-n2cc(/C=N/Nc3ccc(F)cc3)c(-c3cccc(C(F)(F)F)c3)n2)cc1`, the growth was 88.2%. For `CCCCCCCCCCCCCCCCCCNCc1ccc(Cl)cc1`, the growth was -57.6% (active). `COc1ccc(CCNC=O)cc1OC` gave a growth of 90%. `O=C(COc1ccc(Cl)cc1Cl)N1N=C(c2ccc(Cl)cc2Cl)CC1(O)c1cc(F)c(Cl)cc1Cl` (stereo not drawn) gave a growth of 129%. Compound `Cc1nccc2c3ccc(OCc4cn(Cc5ccc(Br)cc5)nn4)cc3n(CCCc3ccccc3)c12` has a growth of 92.9%. Work on `COc1ccc(-c2c(C#N)cnc(N)c2-c2nc3cc(C)c(C)cc3[nH]2)cc1` yielded a growth of 45.9%. Work on `O=c1c2ccccc2[nH]n1Cc1ccc2c(c1)OCO2` yielded a growth of 100%. In the case of `COc1cc(Nc2ncccc2C(=O)Nc2nc3ccc(F)cc3s2)cc(OC)c1OC`, the growth was 78.8%. `Cc1ccc(Cn2cc(COc3ccc4c5ccnc(C)c5n(CCCc5ccccc5)c4c3)nn2)cc1` showed a growth of 87.9%. Compound `O=C(Nc1ccc(-n2ccc3c(NC(=O)c4ccccc4)ncnc32)cc1)Nc1ccc(Cl)c(C(F)(F)F)c1` has a growth of 15%. `CCCCOc1c(N)cc(Cl)cc1C(=O)OCCN(CC)CC` was tested, and the growth was 102%. `CC(Cl)(CCl)CS(=O)(=O)c1ccc(Cl)cc1` (stereo not drawn) was tested, and the growth was 114%. `CCc1c(C)c2cc3c(c(C)c2oc1=O)OCC(=O)N3` showed a growth of 79%. `Cc1ccc(NC(=O)CN2CCOCC2)cc1Cl` gave a growth of 102%. `CC1(C)CC(=O)C2=C(C1)OC1=C(C(=O)CC(C)(C)C1)C2c1ccc(OCc2cn(-c3ccc(F)cc3F)nn2)cc1` was tested, and the growth was 89.6%. For `COc1cccc(-c2nc3sccn3c2-c2ccnc(NCCNC(=O)Nc3cccc(C(F)(F)F)c3)n2)c1`, the growth was 85.1%. With `CN(C)c1ccc(/C=N/N=C(N)N)cc1` the growth was 77%.

What follows are compounds tested on MDA-MB-231 breast in the same assay as above. Conditions: 10 µM unless noted.
With `COc1ccc(C(=O)NC(=O)Nc2ccc3c(c2)NC(=O)/C3=C\c2[nH]c(C)c(CCC(=O)O)c2C)c(F)c1` the growth was 71.5%. `Cn1c(I)c(C#C[Si](C)(C)C)c(=O)[nH]c1=O` was tested, and the growth was 9.45% (active). In the case of `COC(=O)c1oc2c(C(C)=O)c(OCCCN(C)C)ccc2c1C`, the growth was 95%. Compound `CC(C)NCC(O)COc1ccc(CC(N)=O)cc1` (stereo not drawn) has a growth of 103%. Compound `O=C(NCCNc1nccc(-c2c(-c3cccc(O)c3)nc3sccn23)n1)Nc1cccc(C(F)(F)F)c1` has a growth of 37.7%. `CNCCCOc1c(Br)cc(CCNC(=O)/C(Cc2ccc(OC)c(Br)c2)=N/O)cc1Br` was tested, and the growth was 26.8%. For `COc1cccc(-c2nc3sccn3c2-c2ccnc(NCCNC(=O)c3ccccc3)n2)c1`, the growth was 83.5%. `O=C(N/N=C1\SCC(=O)N1c1ccccc1)c1cc(-c2cc3ccccc3o2)nn1-c1ccccc1` showed a growth of 91.9%. Work on `Cc1ccc2c(c1)Nc1ccc(C)cc1C2(C)C` yielded a growth of 114%. In the case of `COc1cc(NC(C)CCCN2C(=O)c3ccccc3C2=O)c2nccc(C)c2c1OC` (stereo not drawn), the growth was 84.7%. With `NCC(=O)NS(=O)(=O)OC[C@H]1O[C@@H](n2cnc3c(N)ncnc32)[C@H](O)[C@@H]1O` the growth was 2.61% (active). For `CCN(CC)CC(=O)Nc1c(C)cccc1C`, the growth was 108%. In the case of `Nc1ncnc2c1c(-c1ccc(Oc3ccccc3)cc1)nn2C[C@@H]1SSC[C@H]1O`, the growth was 42.6%. For `COc1cc(/C=C\c2cc(/C=C\c3ccc(O)c(OC)c3)n(C(=O)CNc3ccccc3OC)n2)ccc1O`, the growth was 87%. Work on `O=C1OC(N(Cc2ccc(Cl)cc2)c2ccccc2)c2ccccc21` (stereo not drawn) yielded a growth of 84.8%. `CN(C)CC/C=C1\c2ccccc2Sc2ccc(Cl)cc21` was tested, and the growth was 69%. With `O=C(Nc1cccc(-n2ccc3c(NC(=O)c4ccccc4)nccc32)c1)Nc1cc(C(F)(F)F)cc(C(F)(F)F)c1` the growth was -10.5% (active). `CCCCC(=O)Nc1nc2ccc(SCCC)cc2s1` gave a growth of 51.9%. For `CCN(CC)c1ccc(C2CC(c3cc(OC)c(OC)c(OC)c3)=NN2)cc1` (stereo not drawn), the growth was 31.7%. With `c1ccc2nc(Cn3cc[n+](Cc4ccc5ccccc5n4)c3)ccc2c1` the growth was 77.9%. `Clc1ccc(OCc2nc(-c3ccccc3)n[nH]2)c(Cl)c1` gave a growth of 98.8%. `CC(C)CNCC(=O)Nc1ccc(Cc2ccc(NC(=O)CNCC(C)C)cc2)cc1` was tested, and the growth was -0.499% (active). Compound `O=C(O)c1ccc(-n2cc(/C=N/Nc3ccc(F)cc3)c(-c3cccc(C(F)(F)F)c3)n2)cc1` has a growth of 87.8%. For `CCCCCCCCCCCCCCCCCCNCc1ccc(Cl)cc1`, the growth was -72.9% (active). Compound `COc1ccc(CCNC=O)cc1OC` has a growth of 112%. Compound `O=C(COc1ccc(Cl)cc1Cl)N1N=C(c2ccc(Cl)cc2Cl)CC1(O)c1cc(F)c(Cl)cc1Cl` (stereo not drawn) has a growth of 136%. For `Cc1nccc2c3ccc(OCc4cn(Cc5ccc(Br)cc5)nn4)cc3n(CCCc3ccccc3)c12`, the growth was 79.3%. `COc1ccc(-c2c(C#N)cnc(N)c2-c2nc3cc(C)c(C)cc3[nH]2)cc1` was tested, and the growth was 53.4%. Work on `O=c1c2ccccc2[nH]n1Cc1ccc2c(c1)OCO2` yielded a growth of 114%. For `COc1cc(Nc2ncccc2C(=O)Nc2nc3ccc(F)cc3s2)cc(OC)c1OC`, the growth was 71.4%. In the case of `Cc1ccc(Cn2cc(COc3ccc4c5ccnc(C)c5n(CCCc5ccccc5)c4c3)nn2)cc1`, the growth was 75.8%. With `O=C(Nc1ccc(-n2ccc3c(NC(=O)c4ccccc4)ncnc32)cc1)Nc1ccc(Cl)c(C(F)(F)F)c1` the growth was 12%. For `CCCCOc1c(N)cc(Cl)cc1C(=O)OCCN(CC)CC`, the growth was 101%. `CC(Cl)(CCl)CS(=O)(=O)c1ccc(Cl)cc1` (stereo not drawn) showed a growth of 96.5%. For `CCc1c(C)c2cc3c(c(C)c2oc1=O)OCC(=O)N3`, the growth was 65.6%. `Cc1ccc(NC(=O)CN2CCOCC2)cc1Cl` gave a growth of 96%. Compound `CC1(C)CC(=O)C2=C(C1)OC1=C(C(=O)CC(C)(C)C1)C2c1ccc(OCc2cn(-c3ccc(F)cc3F)nn2)cc1` has a growth of 91.8%. With `COc1cccc(-c2nc3sccn3c2-c2ccnc(NCCNC(=O)Nc3cccc(C(F)(F)F)c3)n2)c1` the growth was 43.7%. `CN(C)c1ccc(/C=N/N=C(N)N)cc1` showed a growth of 75.8%.
